Screening results: PubChem, several laboratories
Only some compounds are listed: those with a hit (about 5.4% of all), similar ones and a draw of the others.
SKKanGAS inh – SKKanGAS growth inhibition | actives 1.3% (n = 300,000) | S. pyogenes SKKanGAS, kanamycin growth, BacTiter-Glo, 6 h | inhibition, % at 7.5 µM;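 active = mean replicate score, as percent of positive control median, at least 50; inconclusive = mean below 50 but one replicate at or above 50; inactive = mean and every replicate below 50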;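 also: strain carries kanamycin resistance gene driven by streptokinase promoter and grows in 40 µg/ml kanamycin; loss of luminescence reflects streptokinase promoter inhibition or plain growth inhibition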
MPTP block – inhibitors of mitochondrial permeability transition pore; isolated mouse mitochondria, Ca2+ swelling absorbance, 30 min; AID 602449; inhibition, % at 10 µM; actives 1.4% (n = 360,000);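 active = inhibition of 50% or more, scaled per plate between neutral and stimulator controls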
Mdm2-MdmX inh – inhibitors of human Mdm2/MdmX interaction | SaOS-2 split-luciferase Mdm2/MdmX complementation, luminescence | O15151+Q00987 | inhibition, % at 8 µM | actives 3% (n = 330,000);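 active = inhibition of at least 50% at 8 µM in the primary screen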
Target sequence (O15151 whole entry, looked up): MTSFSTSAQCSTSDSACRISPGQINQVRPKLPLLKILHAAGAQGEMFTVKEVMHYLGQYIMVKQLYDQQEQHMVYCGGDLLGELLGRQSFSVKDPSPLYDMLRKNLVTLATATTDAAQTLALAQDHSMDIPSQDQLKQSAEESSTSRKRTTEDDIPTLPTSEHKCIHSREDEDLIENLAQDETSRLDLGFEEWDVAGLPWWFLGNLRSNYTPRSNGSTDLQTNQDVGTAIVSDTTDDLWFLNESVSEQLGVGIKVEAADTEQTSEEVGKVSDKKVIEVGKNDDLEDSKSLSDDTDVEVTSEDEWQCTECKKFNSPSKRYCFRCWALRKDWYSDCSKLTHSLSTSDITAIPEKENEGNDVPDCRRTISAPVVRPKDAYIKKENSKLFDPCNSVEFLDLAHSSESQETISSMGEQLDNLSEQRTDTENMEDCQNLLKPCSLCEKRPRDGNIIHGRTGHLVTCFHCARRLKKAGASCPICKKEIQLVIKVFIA
Target sequence (Q00987 whole entry, looked up): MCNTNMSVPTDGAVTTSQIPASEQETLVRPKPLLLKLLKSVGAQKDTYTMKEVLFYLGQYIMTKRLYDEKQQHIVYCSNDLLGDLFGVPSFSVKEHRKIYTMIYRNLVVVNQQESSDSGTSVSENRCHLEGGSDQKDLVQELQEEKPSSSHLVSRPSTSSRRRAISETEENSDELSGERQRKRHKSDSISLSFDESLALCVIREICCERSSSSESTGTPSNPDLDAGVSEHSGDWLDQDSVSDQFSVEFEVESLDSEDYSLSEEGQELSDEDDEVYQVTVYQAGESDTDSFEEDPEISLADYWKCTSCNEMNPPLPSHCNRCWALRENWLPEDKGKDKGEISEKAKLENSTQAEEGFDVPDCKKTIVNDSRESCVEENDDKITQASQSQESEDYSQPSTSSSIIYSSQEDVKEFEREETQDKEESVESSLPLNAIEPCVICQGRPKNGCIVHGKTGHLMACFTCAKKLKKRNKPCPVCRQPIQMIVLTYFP
Beta cell apopt – beta cell apoptosis inhibition; INS-1E cytokine-induced death, ATP luminescence, 48 h; percent of positive-control rescue, neutral wells zero; protection from apoptosis, % (no concentration beside the values); actives 0.8% (n = 300,000); AID 435005;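 active = Every replicate reaches about 75%, or at least half do and their mean reaches it too, limit read from the data; inconclusive = At least half of replicates reach the limit but their mean does not; inactive = Under half of replicates reach the limit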;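 also: higher means more ATP so stronger rescue from cytokine killing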
Calb FLC – C. albicans growth modulation with fluconazole; C. albicans CaCi-2 (fluconazole-resistant clinical isolate) + fluconazole, Alamar Blue growth, 48 h; growth inhibition, % (no concentration beside the values); actives 0.57% (n = 300,000);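 active = growth inhibition above about 58% in most replicates, limit read from the data, passing the limit was not always enough; inconclusive = exactly half the replicates above a set limit; inactive = most replicates below a set limit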;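 also: all wells also contain fluconazole at 8 µg/ml as a sub-toxic cotreatment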
CSC inhib – blocks cancer stem cells; cancer stem cell-like cells viability, luminescence; inhibition, % at 7.5 µM; actives 1.1% (n = 300,000); AID 2717; in the data active = inhibition above about 75%; inconclusive = no clear call, values can overlap the other calls; tested in HMLE shEcad cells
Mdm2 MdmX conf – human Mdm2/MdmX binding inhibition, confirmed | shares compounds with Mdm2-MdmX inh | luminescent assay | inhibition, % at 8 µM | actives 55% (n = 10,000); in the data active = inhibition above about 40%
Full FLuc ctr – full-length luciferase inhibition in Mdm2/MdmX counter-screen. actives 77% (n = 6,200). inhibition, % at 8 µM. shares compounds with Mdm2-MdmX inh. SaOS-2 full-length luciferase counterscreen, luminescence;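 active = mean inhibition at 8 µM reaching about 37%, which flags the compound as non-specific, limit read from the data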;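 also: p53-null SaOS-2 cells with luciferase driven by a doxycycline-inducible promoter; compound on cells about two nights before reading with doxycycline added after day one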
Hits are given with their value; - = inactive; ? = inconclusive; . = no result shown.

SMILES	SKKanGAS inh	MPTP block	Mdm2-MdmX inh	Beta cell apopt	Calb FLC	CSC inhib	Mdm2 MdmX conf	Full FLuc ctr
CN1CCN(c2ccc(CNC(=O)c3cc4ccccc4o3)cc2)CC1	-	-	-	-	-	-	.	.
Cc1cc(C)c(C#N)c(SCc2nnc(-c3ccccc3)o2)n1	-	-	84.8	-	-	.	90.9	49.0
CCOC(=O)CSc1cccc2cccnc12	-	-	77	-	-	-	-	.
CCC1CCCCN1C(=O)c1cc(S(=O)(=O)N2CCOCC2)ccc1C (stereo unspecified)	.	-	-	-	.	-	.	.
COc1ccc(/C=N/Nc2nc(N3CCCC3)nc(N3CCCC3)n2)cc1	-	-	.	-	-	-	.	.
CCCSc1nc2sc3c(c2c(=O)n1CC)CC(C)(C)OC3	-	-	-	-	-	-	.	.
Cc1cc(C)c2c(N)c(C(=O)Nc3ncc(C)s3)sc2n1	.	-	79	-	.	.	81	55
Cc1c(C)[n+](=O)c2c(n1[O-])CCCCC2	-	-	-	-	-	-	.	.
CCCCC(=NCCc1c(C)[nH]c2ccccc12)C1=C(O)CC(c2ccccc2)CC1=O (stereo unspecified)	-	-	57	-	-	-	45	59
Cc1ccc(-c2csc3ncnc(NCCN4CCOCC4)c23)cc1	-	-	54	-	-	-	-	.
COc1ccc(CC(=O)NNC(=S)NC(=O)c2cc(OC)c(OC)c(OC)c2)cc1	.	-	.	.	.	.	.	.
Cn1nc(C(=O)NNc2c(F)c(F)cc(F)c2F)c2ccccc2c1=O	-	-	-	-	-	-	.	.
C=CCNC(=S)N/N=C(\C)c1ccccn1	81	-	91	93	115	114	64	-
CCN1CCN(c2cc(C)c3cc(NC(=S)N4CCN(c5ccc(F)cc5)CC4)ccc3n2)CC1	-	-	96.5	-	-	?	45.4	52.4
COc1ccc(-c2cn(Cc3ccc([N+](=O)[O-])cc3)nn2)cc1	-	-	-	-	-	-	.	.
O=S(=O)(Cc1ccccc1)c1cnc2ccccc2n1	-	-	59.2	-	-	-	-	.
O=C(O)COc1ccccc1/C=N/NC(=O)c1cc(-c2ccccc2)nc2ccccc12	-	-	-	-	-	-	.	.
O=C1c2ccccc2C(=O)c2c1oc(C(F)(F)F)c2C(=O)c1ccccc1	106	-	84	123	-	117	82	50
Cc1sc2ncnc(SCC(=O)N3CCCC(C(N)=O)C3)c2c1C (stereo unspecified)	-	-	-	-	-	-	.	.
O=C(C[C@H]1C[C@H](C(=O)N2CCOCC2)[C@@]2(CCC3CCCC3)c3[nH]c4ccc(Cl)cc4c3CCN2C1=O)NCC12CC3CC(CC(C3)C1)C2	.	-	84	.	.	.	70	-
O=C1NC(=O)C(=CC=Cc2ccccc2)S1	.	-	.	.	.	.	.	.
CCc1c(C)nc2ncnn2c1NCCc1ccccc1	?	-	-	-	-	-	.	.
FC(F)(F)c1cc(CCN2CCNC[C@H]2Cc2cccc3ccccc23)cc(C(F)(F)F)c1	70	-	100	-	-	?	-	75
CC(c1nnc(SCC(=O)N2CC(=O)Nc3ccccc32)n1Cc1ccccc1)N(C)C (stereo unspecified)	-	-	-	-	?	-	.	.
O=S(=O)(c1ccccc1)N1CCNc2ccccc21	.	-	.	.	.	.	.	.
SMILES	SKKanGAS inh	MPTP block	Mdm2-MdmX inh	Beta cell apopt	Calb FLC	CSC inhib	Mdm2 MdmX conf	Full FLuc ctr
Oc1ccc(C[C@H]2CNCCN2CCc2cc(C(F)(F)F)cc(C(F)(F)F)c2)cc1	-	-	58	-	-	-	-	.
CC1(C)CC(=O)C(C=NCC2CCN(C(=S)Nc3cccc(Cl)c3)CC2)=C(O)C1	-	-	-	-	-	-	.	.
O=C(CN1CCN(c2ncc(C(F)(F)F)cc2Cl)CC1)NCCNc1ncc(C(F)(F)F)cc1Cl	-	-	-	-	-	-	.	.
COC(=O)c1cc2ccccc2c([N+](=O)[O-])c1O	.	-	.	.	.	.	.	.
COc1cccc(-c2c(-c3cc(OC)cc(OC)c3)n(C)c3ccc(-c4cnc(N5CCOCC5)nc4)cc23)c1	.	-	71.1	-	.	-	-	.
CCOc1cc(Br)c(Br)c(C=Nc2ccc(NC(C)=O)cc2)c1O	-	-	67.9	-	-	-	76.4	-
CCN(CC)CCNC(=O)c1cc2c(s1)-c1ccccc1SC2	-	-	64	-	-	-	48	79
Cc1cc(C)c2c(N)c(C(=O)c3ccc(Cl)cc3Cl)sc2n1	-	-	70	-	-	-	75	60
C[C@@]12C(=O)Nc3ccc(F)cc3C(=O)N1[C@H]1c3cc(Cl)ccc3OC[C@@H]1[C@@H]2c1ccccc1	.	-	56	-	.	-	-	.
CN1C(=O)/C(=C/c2ccc(OCc3cccc(F)c3)cc2)NC1=S	-	-	-	-	-	-	.	.
O=C(CNC(=O)c1cccs1)NCC(=O)OCc1c(F)cccc1Cl	-	-	-	-	-	-	.	.
Cc1ccnc(NC(=O)Cc2ccc(-c3ccccc3)cc2)c1	-	-	90.7	-	-	-	94.0	144.8
COc1ccc(C(=O)Nc2sc3c(c2C(=O)O)CC(C)(C)OC3)cc1	-	-	-	-	-	-	.	.
O/N=C/c1cn(-c2ccccc2)nc1-c1cccnc1	-	-	-	-	-	-	.	.
CCOC(=O)CSC1=C(C#N)C(c2ccc(C)o2)CC(=O)N1 (stereo unspecified)	-	-	64.7	-	-	-	52.0	73.0
CCCCCCCN(C(=O)CCl)c1cccc(C)c1	-	-	99.3	-	-	-	97.2	-
CCC(=O)NC(c1ccccc1OC)c1ccc2cccnc2c1O (stereo unspecified)	-	-	70	109	103	93	60	-
CCCCS(=O)(=O)/C=C\C=C/S(=O)(=O)CCCC	-	-	94	85	-	111	99	51
CCn1c(O)c(/C=C2\C=NN=C2c2ccc(C)cc2)sc1=S	-	-	82	-	-	-	63	97
CC(C)=CCc1cc2c(=O)c3c(O)c4c(cc3oc2c(O)c1O)OC(C)C4(C)C (stereo unspecified)	103.1	.	91.7	109.1	94.7	-	-	63.3
O=C(N/N=C/c1cccc2ccccc12)c1n[nH]c2c1CCCC2	-	-	66	-	-	-	65	85
Cc1ccccc1-c1nc(CN2CCC(C(=O)NCCC3=CCCCC3)CC2)c(C)o1	-	-	58	-	-	-	-	76
COc1cc2c(c(OC)c1OC)C(c1ccc(C)cc1)CC(=O)O2 (stereo unspecified)	.	-	-	.	.	.	.	.
